Most compounds without a hit are left out; they make up all but 10% or so of the library.
BAZ2B block – inhibitors of human BAZ2B bromodomain; Q9UIF8; AlphaScreen BAZ2B-H3K14Ac peptide displacement; Potency, µM (titrated, usually from 114 µM), for the others: at the highest dose activity change, negative = inhibition, hits mostly inhibitors; actives 4.4% (n = 360,000); also: potency is read from the fitted curve at half-maximal effect; % is scaled to controls: 0 for no effect and ±100 for the full control effect; nearly all actives have a fitted effect of over 60% in size
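BAZ2B 50 nM plus b-H3(5-23)K14Ac 50 nM, PBS pH 7.4/0.01% Tween-20, 30 min RT; compound added (max 110 uM), 30 min RT; streptavidin donor/Ni-chelate acceptor beads 10 ug/mL final, 20 min dark; AlphaScreen read.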
G9a inh – blocks human histone lysine methyltransferase G9a | Q96KQ7 | G9a H3K9 monomethylation, AlphaScreen, 2 h | Potency, µM (series often up to 102 µM), inactives show at the highest dose activity, negative = inhibition, most hits filed as inhibitors | actives 8.8% (n = 350,000) | AID 504332; also: potency is read from the fitted curve at half-maximal effect; % is scaled to controls: 0 for no effect and ±100 for the full control effect; nearly all actives have a fitted effect of over 75% in size
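Enzyme 20 nM + cpd, 15 min RT; add b-H3K9 pep 500 nM / SAM 20 uM; 2 h RT; anti-H3K9me1 Ab 0.5 ug/mL + SA donor / anti-rabbit acceptor beads 20 ug/mL each, 10 min; AlphaScreen read.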
CtBP-E1A blk – CtBP/E1A binding inhibition | AlphaScreen GST-E1A/His-CtBP binding, 1536-well; stronger effect = lower value | activity change, % (concentration not given with the values) | actives 0.49% (n = 340,000); in the data active = activity change below about -65%; inconclusive = mostly about -30% to -63%; also: % is scaled to controls: 0 for no effect and ±100 for the full control effect
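Steps: dispense buffer (Tris pH 8.0, NaCl 300 mM, TCEP 1 mM, BSA, Tween 20); add 5X protein mix (GST-E1A, His-CtBP, 125 nM each); pin 23 nL compound; 2 h at 37 °C, dark; add 5X beads (50 ug/mL); 1 h; read.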
Six1-Eya2 blk – Six1/Eya2 interaction inhibition | Q15475+O00167 | AlphaScreen GST-Six1/His-Eya2 binding, biochemical; stronger effect = lower value | activity change, % (concentration not given with the values) | actives 0.56% (n = 360,000) | AID 651725; in the data active = activity change below about -65%; inconclusive = mostly about -30% to -63%; also: % is scaled to controls: 0 for no effect and ±100 for the full control effect
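GST-Six1 + His-Eya2 (5X stock: 250/500 nM); Tris pH 8.0, 300 mM NaCl, 0.05% BSA, 0.02% Tween 20; GSH donor/Ni acceptor beads; 1 h 37 °C dark; AlphaScreen readout.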
JMJD2A Tudor – inhibitors of human JMJD2A Tudor domain; O75164; AlphaScreen JMJD2A-Tudor / H3K4me3 peptide binding; actives 4.4% (n = 390,000); Potency, µM (titrated, usually from 114 µM), inactives show at the top dose activity change, negative = inhibition, hits mostly inhibitors; also: potency is read from the fitted curve at half-maximal effect; % is scaled to controls: 0 for no effect and ±100 for the full control effect; nearly all actives have a fitted effect of over 50% in size
Target sequence (O75164 whole entry, looked up, the tested form may be a part): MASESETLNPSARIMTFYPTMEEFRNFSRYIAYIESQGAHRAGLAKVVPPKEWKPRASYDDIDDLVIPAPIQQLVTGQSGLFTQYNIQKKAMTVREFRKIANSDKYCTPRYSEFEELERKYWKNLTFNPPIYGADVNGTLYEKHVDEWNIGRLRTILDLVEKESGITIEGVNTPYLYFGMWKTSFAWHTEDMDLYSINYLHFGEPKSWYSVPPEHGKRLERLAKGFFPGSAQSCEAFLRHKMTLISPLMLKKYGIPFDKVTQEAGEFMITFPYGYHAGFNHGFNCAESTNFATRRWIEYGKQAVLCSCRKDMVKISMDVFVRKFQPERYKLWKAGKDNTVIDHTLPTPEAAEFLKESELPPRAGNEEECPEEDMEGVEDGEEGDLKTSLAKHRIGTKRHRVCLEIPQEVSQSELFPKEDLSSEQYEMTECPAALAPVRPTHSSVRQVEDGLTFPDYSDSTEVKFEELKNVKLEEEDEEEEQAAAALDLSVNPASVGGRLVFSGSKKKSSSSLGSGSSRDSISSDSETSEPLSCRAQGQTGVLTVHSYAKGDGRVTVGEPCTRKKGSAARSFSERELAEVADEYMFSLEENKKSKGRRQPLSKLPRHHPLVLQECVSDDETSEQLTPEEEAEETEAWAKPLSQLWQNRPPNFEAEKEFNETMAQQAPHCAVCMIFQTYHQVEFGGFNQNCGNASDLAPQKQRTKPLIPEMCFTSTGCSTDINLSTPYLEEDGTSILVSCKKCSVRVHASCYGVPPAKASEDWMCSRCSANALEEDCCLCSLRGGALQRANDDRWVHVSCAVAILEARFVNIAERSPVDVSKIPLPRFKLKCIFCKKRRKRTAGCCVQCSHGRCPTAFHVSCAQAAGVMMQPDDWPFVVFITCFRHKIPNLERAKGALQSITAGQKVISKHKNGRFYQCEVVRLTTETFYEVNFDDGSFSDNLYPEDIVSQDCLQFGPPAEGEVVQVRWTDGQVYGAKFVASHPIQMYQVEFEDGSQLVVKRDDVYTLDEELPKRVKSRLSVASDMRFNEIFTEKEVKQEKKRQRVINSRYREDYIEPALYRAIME
HP1b binding inh – inhibitors of HP1-beta chromodomain binding to methylated histone tails; actives 0.56% (n = 390,000); Potency, µM (doses to about 114 µM), for inactives: top-dose activity change, negative = inhibition, hits mostly inhibitors; P83916; AlphaScreen HP1-beta / biotin-H3K9me3 peptide binding; also: potency is read from the fitted curve at half-maximal effect; nearly all actives have a fitted effect of over 70% in size
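HP1-beta protein (50 nM final) preincubated 30 min at room temperature with biotinylated H3(1-18)K9me3 peptide (50 nM) in PBS pH 7.4, 0.01% Tween-20, then compound added for 30 min. AlphaScreen streptavidin donor/nickel chelate acceptor beads (10 ug/mL final), 30 min dark, luminescence read.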
* marks the source's active call; other numbers are inactive results; [ ] = dose if it differs, or a comment. Unless noted, calls follow the shape of the dose curve; as a rule, active = well fitted inhibition curve with a large enough effect; inconclusive = small, poorly fitted or top-dose-only effect; inactive = no such curve, though single readings can be large or run the other way.

For CCC(=O)Nc1c(C)c(CC)nc2ccccc12 the results were BAZ2B block -5%, G9a inh -5%[12.7 µM], CtBP-E1A blk 4, Six1-Eya2 blk -2, JMJD2A Tudor -10% and HP1b binding inh 36%.
Screening CC(C)(C)OC(=O)NC(Cc1ccccc1)C(=O)NC1COC2CC(n3cc(F)c(=O)[nH]c3=O)OC12 (stereo not drawn) returned JMJD2A Tudor -6% and HP1b binding inh 44%.
`CC(=O)N1CCC(N(Cc2ccco2)C(=O)Nc2cccc(C)c2)CC1` gave BAZ2B block 5%, G9a inh 7%[59 µM], JMJD2A Tudor 4% and HP1b binding inh 49%.
For CCCCC(=O)NC(c1ccccc1Cl)c1c(O)ccc2ccccc12 (stereo not drawn) the results were BAZ2B block 11%, G9a inh 22%[59 µM], CtBP-E1A blk 3, Six1-Eya2 blk 4, JMJD2A Tudor 1% and HP1b binding inh -4%.
Cc1ccc(C)c(CN2C(=O)c3ccccc3S(=O)c3ccc(C(=O)NCc4ccco4)cc32)c1 (stereo not drawn) was read as BAZ2B block -23%, G9a inh -36%[59 µM], JMJD2A Tudor -28% and HP1b binding inh -2%.
Screening COCCCNC(=O)C[C@@H]1C[C@@]2(C(=O)OC)CC(C)(C)CC=C2N(Cc2ccccc2)C1=O returned CtBP-E1A blk 3 and Six1-Eya2 blk 13.
Screening CC1(C)CC(=O)C=C(c2ccc(F)cc2OCc2ccccc2)C1 returned BAZ2B block 43%, G9a inh -2%[0.501 µM], CtBP-E1A blk 19, Six1-Eya2 blk 21, JMJD2A Tudor 67% and HP1b binding inh 108%.
For COc1ccc(CCC(=O)NCc2ccc3c(c2)CCN3C(=O)c2ccc(C)cc2)cc1 the results were BAZ2B block -4%, G9a inh -1%[59 µM], JMJD2A Tudor -24% and HP1b binding inh 26%.
For OC1CC(c2ccco2)NC2(CCCCC2)C1 (stereo not drawn) the results were BAZ2B block inconclusive, G9a inh 8.9µM*, CtBP-E1A blk 0, Six1-Eya2 blk 8, JMJD2A Tudor 7.9µM* and HP1b binding inh -55%.
Screening CCC[C@H]1CN(c2ccccc2)C(=O)[C@@H]1CC(=O)Nc1ccc(Br)cc1 returned CtBP-E1A blk 2 and Six1-Eya2 blk 3.
For Cc1ccc(-c2nn[nH]n2)cc1Cl the results were BAZ2B block 89µM*, G9a inh 50µM*, CtBP-E1A blk -2, Six1-Eya2 blk -14, JMJD2A Tudor -5% and HP1b binding inh 25%.
For COC(=O)c1ccc(N2C(=O)CC(SCCN)C2=O)cc1 (stereo not drawn) the results were BAZ2B block -4%, G9a inh 14µM*, CtBP-E1A blk 5, Six1-Eya2 blk 14, JMJD2A Tudor inconclusive and HP1b binding inh 18%.
`Cc1cccc(-n2c(-c3ccncc3)n[nH]c2=S)c1C` gave BAZ2B block -13%, CtBP-E1A blk 10, Six1-Eya2 blk 13, JMJD2A Tudor 13µM* and HP1b binding inh 11%.
For COc1cc(C2Nc3cccc4cccc(c34)N2)ccc1O the results were BAZ2B block inconclusive, G9a inh 8.9µM*, CtBP-E1A blk -4, Six1-Eya2 blk -29, JMJD2A Tudor 50µM* and HP1b binding inh inconclusive.
Screening Cc1ccc(S(=O)(=O)c2cnc(SCC(=O)Nc3ccc4c(c3)OCCO4)[nH]c2=O)cc1Cl returned BAZ2B block -14%, G9a inh -9%[59 µM], JMJD2A Tudor -20% and HP1b binding inh 28%[57 µM].
`Cc1ccc(O)c(C(=O)/C=C/c2ccc3c(c2)OCCO3)c1` gave BAZ2B block 28µM*, G9a inh 25µM*, Six1-Eya2 blk 1, JMJD2A Tudor 28µM* and HP1b binding inh inconclusive.
For Cc1ccnc(Nc2nc(-c3c(C)nc4sccn34)cs2)c1 the results were BAZ2B block 45µM*, G9a inh inconclusive, CtBP-E1A blk -78*, Six1-Eya2 blk -68*, JMJD2A Tudor inconclusive and HP1b binding inh -34%.
`Cc1cc(C)cc(-n2c(C)c3c(C)nnc(C)c3c2C)c1` gave BAZ2B block inconclusive, G9a inh inconclusive, CtBP-E1A blk 6, Six1-Eya2 blk 6, JMJD2A Tudor inconclusive and HP1b binding inh -19%.
`CC(NC(=O)COc1ccc(Br)cc1)C(=O)O` (stereo not drawn) gave BAZ2B block 2%, G9a inh inconclusive, CtBP-E1A blk -9, Six1-Eya2 blk 1, JMJD2A Tudor -10% and HP1b binding inh 27%.
For Cc1ccc(NC2c3ncccc3C(=O)N2c2ccccc2C)cc1C (stereo not drawn) the results were BAZ2B block 20µM*, G9a inh inconclusive, CtBP-E1A blk 16, Six1-Eya2 blk -12, JMJD2A Tudor 11µM* and HP1b binding inh -25%.
`Cc1nc(SCn2nnc3ccccc3c2=O)nc(C)c1C` gave BAZ2B block 18%, G9a inh -3%[59 µM], CtBP-E1A blk 0, Six1-Eya2 blk 1, JMJD2A Tudor -2% and HP1b binding inh 51%.
O=C1C=C(NCCc2cc(Br)c(O)c(Br)c2)C(=O)c2ncccc21 was read as CtBP-E1A blk -92*, Six1-Eya2 blk -86*, JMJD2A Tudor 28µM* and HP1b binding inh 32µM*.
For COc1cccc(N2CCN(C(=O)c3nc(-c4ccc(Cl)cc4)n4c3CCCCC4)CC2)c1 the results were BAZ2B block 28µM*, G9a inh 18µM*, JMJD2A Tudor 40µM* and HP1b binding inh inconclusive.
For Cn1cccc1C(=O)N1CCC[C@@]2(CCN(c3ccccc3)C2)C1 the results were G9a inh -24%[12.7 µM].
O=C(Nc1nnc(Cc2ccc(Cl)cc2)s1)C1CCCO1 (stereo not drawn) was read as BAZ2B block -22%, G9a inh 28µM*, CtBP-E1A blk 9, Six1-Eya2 blk -1, JMJD2A Tudor 1% and HP1b binding inh -12%.
`Cn1cc(C=C2C(=O)OC3(CCCCC3)OC2=O)c2ccccc21` gave BAZ2B block -15%, CtBP-E1A blk -1, Six1-Eya2 blk 4, JMJD2A Tudor -22% and HP1b binding inh 27%.
